The list is not random: actives were taken first. Their share in the collection is about 3.5%.
MITF inh: human MITF inhibition, primary screen | hit rate 0.91% among 650,000 | AlphaScreen MITF homodimerization, bead proximity signal | O75030 | inhibition, % at 2.6 µM | AID 1259374; in the data active = inhibition above about 50%;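 also: 0% = vehicle wells with protein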
TEAD-YAP block: TEAD-YAP interaction inhibition; HEK-TIYL cells, TEAD-Gal4/YAP UAS-luciferase luminescence; inhibition, % at 9.12 µM; hit rate 1.4% among 640,000; in the data active = inhibition above about 32%;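 also: 0% = median of test compound wells and 100% = reference inhibitor wells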
FBW7 activator: activators of human E3 ligase FBW7 | AlphaScreen FBW7–phospho-cyclin E peptide binding, activator screen | normalized activity (activation), % at 26.1 µM | hit rate 0.13% among 650,000 | AID 1259310; in the data active = normalized activity above about 1.9%;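 also: purified mutant Fbw7 with reduced substrate affinity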
Target sequence (Q969H0 whole entry, looked up): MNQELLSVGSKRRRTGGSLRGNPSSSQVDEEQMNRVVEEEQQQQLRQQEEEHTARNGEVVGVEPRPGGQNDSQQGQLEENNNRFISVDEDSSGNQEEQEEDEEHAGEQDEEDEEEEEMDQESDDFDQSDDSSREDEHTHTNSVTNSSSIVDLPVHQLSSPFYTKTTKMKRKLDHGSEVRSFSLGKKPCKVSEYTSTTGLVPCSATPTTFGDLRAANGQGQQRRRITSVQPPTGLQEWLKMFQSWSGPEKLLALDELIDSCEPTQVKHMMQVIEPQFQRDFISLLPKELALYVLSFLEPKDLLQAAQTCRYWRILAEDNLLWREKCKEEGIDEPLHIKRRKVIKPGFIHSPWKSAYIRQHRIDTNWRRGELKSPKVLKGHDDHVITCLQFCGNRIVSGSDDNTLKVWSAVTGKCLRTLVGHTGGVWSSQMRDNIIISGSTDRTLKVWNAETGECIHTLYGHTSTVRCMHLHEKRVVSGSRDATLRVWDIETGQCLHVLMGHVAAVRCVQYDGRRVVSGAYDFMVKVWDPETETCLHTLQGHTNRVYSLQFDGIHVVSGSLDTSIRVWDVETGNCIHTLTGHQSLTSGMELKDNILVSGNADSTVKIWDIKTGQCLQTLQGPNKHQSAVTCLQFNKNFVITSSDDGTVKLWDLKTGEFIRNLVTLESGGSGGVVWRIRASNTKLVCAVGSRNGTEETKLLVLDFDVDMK
GPR151 activ: human GPR151 activation. activation, % at 11.2 µM. Q8TDV0. hit rate 1% among 650,000. PathHunter beta-arrestin GPR151 cells, luminescence; in the data active = activation above about 4.9%;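 also: 0% = median of compound wells and 100% = cells with positive control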
GPR151 confirm: human GPR151 activation, confirmation screen. GPR151 PathHunter beta-arrestin cells, luminescence, 90 min; % of EA-reagent control over plate median. shares compounds with GPR151 activ. 6,700 tested, under 10 active. activation, % at 11.2 µM;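 active = mean percent activation across replicates above the confirmation screen cutoff of 4.91%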
GPR119 ag: activates human GPR119 in a GPR151 counter-screen; shares compounds with GPR151 activ; GPR119 PathHunter beta-arrestin cells, luminescence, 90 min; 0 = compound-well median, 100 = enzyme-acceptor control; activation, % at 11.2 µM; hit rate 0.3% among 6,700; AID 1508611;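 active = mean percent activation in the counterscreen above 29.09%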;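 also: counterscreen on off-target GPR119 to flag nonselective hits from the GPR151 activator screen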
An asterisk follows results filed as active.

Screening CCOC(=O)C1=C(C)N=c2s/c(=C\c3ccc(C)cc3)c(=O)n2C1c1ccccc1OC (centres undefined) returned MITF inh -11, TEAD-YAP block 6, FBW7 activator 0, GPR151 activ 8.6*, GPR151 confirm -1 and GPR119 ag -14.
For CN(C)CCN1C(=O)C(=O)/C(=C(\O)c2ccc(Cl)cc2)C1c1ccncc1 (centres undefined) the results were MITF inh -5, TEAD-YAP block 8, FBW7 activator 0 and GPR151 activ 3.
Screening Cc1ccsc1[C@@H]1C[C@H]2CN(C3CCCC3)C(=O)[C@]23CCCN13 returned MITF inh 12, TEAD-YAP block 1, FBW7 activator 0 and GPR151 activ -1.
`COc1ccccc1C1c2c(oc3ccc(C)cc3c2=O)C(=O)N1CCN1CCOCC1` (centres undefined) gave MITF inh -9, TEAD-YAP block 3, FBW7 activator 0, GPR151 activ 13*, GPR151 confirm 1 and GPR119 ag 7.
Screening CCOC(=O)c1sc2nc(SCC#N)n(Cc3ccccc3Cl)c(=O)c2c1C returned MITF inh -5, TEAD-YAP block -8, FBW7 activator 0 and GPR151 activ 1.
`O=C(N[C@@H](Cc1ccccc1)C(=O)O)c1ccc(Cl)cc1Cl` gave MITF inh 11, TEAD-YAP block 1, FBW7 activator 0, GPR151 activ 5.0*, GPR151 confirm 0 and GPR119 ag 2.
Screening Cc1cccc(C(=O)Nc2ccc(F)cc2F)c1[N+](=O)[O-] returned MITF inh 1, TEAD-YAP block -8, FBW7 activator 0, GPR151 activ 11*, GPR151 confirm 1 and GPR119 ag 7.
Screening Cc1oc(-c2cccc(Cl)c2)nc1COC(=O)c1nnn(-c2cccc(F)c2)c1C returned MITF inh -12, TEAD-YAP block -1, FBW7 activator 0, GPR151 activ 6.0*, GPR151 confirm -1 and GPR119 ag -12.
CCC(=O)Nc1ccc(Oc2ccc3c(c2)C(=O)NC3=O)cc1 was read as MITF inh -13, TEAD-YAP block -2, FBW7 activator 0 and GPR151 activ 1.
Fc1ccccc1NC(=S)NCCN1CCOCC1 was read as MITF inh 20, TEAD-YAP block -3, FBW7 activator 0 and GPR151 activ 0.
Screening O=C(O)COc1ccc(NC(=O)C(c2ccccc2)c2ccccc2)cc1 returned MITF inh 10, TEAD-YAP block -10, FBW7 activator 0, GPR151 activ 4.9*, GPR151 confirm -1 and GPR119 ag -13.
For Cc1cccc(C(C)C)c1NC(=O)CCS(=O)(=O)c1ccc2c(c1)SCC(=O)N2 the results were MITF inh 4, TEAD-YAP block 1, FBW7 activator 0, GPR151 activ 5.5*, GPR151 confirm 0 and GPR119 ag 6.
Screening Cc1cc(F)ccc1NC(=O)CCNc1c(N2CCCC2)c(=O)c1=O returned MITF inh 14, TEAD-YAP block -3, FBW7 activator 0, GPR151 activ 5.0*, GPR151 confirm 0 and GPR119 ag -13.
Cc1ccc(S(=O)(=O)Nc2ccc(Cl)c([N+](=O)[O-])c2)cc1 was read as MITF inh 12, TEAD-YAP block -9, FBW7 activator 0, GPR151 activ 6.3*, GPR151 confirm -1 and GPR119 ag 2.
`CC(=O)Nc1nc2nc(C(F)(F)F)cc(=O)n2[nH]1` gave MITF inh 7, TEAD-YAP block -4, FBW7 activator 0 and GPR151 activ 2.
For O=C1Nc2ccc([N+](=O)[O-])cc2C12NN=C(c1ccccc1)S2 (centres undefined) the results were MITF inh 9, TEAD-YAP block -44, FBW7 activator 0, GPR151 activ 5.0*, GPR151 confirm 0 and GPR119 ag 15.
Screening CNC(=O)c1ncccc1Nc1cc(Nc2ccc3c(c2)NC(=O)C3)ncc1C(F)(F)F returned MITF inh 8, TEAD-YAP block -8, FBW7 activator 0 and GPR151 activ -1.
For Cc1ccc(NC(=O)COc2cccc3c2CCN(Cc2cccnc2)C3=O)c(C)c1 the results were MITF inh 6, TEAD-YAP block -2, FBW7 activator 0, GPR151 activ 5.4*, GPR151 confirm 2 and GPR119 ag 4.
For O=C(CSc1nc2ccccc2[nH]1)Nc1cccc(Cl)c1 the results were MITF inh 4, TEAD-YAP block -7, FBW7 activator 0, GPR151 activ 5.1*, GPR151 confirm 0 and GPR119 ag -2.
Cc1ccc(CNC(=O)c2sccc2-n2cccc2)cc1 was read as MITF inh 16, TEAD-YAP block 2, FBW7 activator 0, GPR151 activ 5.6*, GPR151 confirm 0 and GPR119 ag 7.
Screening COc1c(C)cc(Br)cc1C(=O)NC(=S)Nc1nc(C)cc(C)n1 returned MITF inh 0, TEAD-YAP block 1, FBW7 activator 0 and GPR151 activ 2.
For COc1ccc(CCNc2cc(N3CCN(C(=O)c4ccc(Br)cc4)CC3)ccc2[N+](=O)[O-])cc1OC the results were MITF inh -7, TEAD-YAP block -3, FBW7 activator 0 and GPR151 activ -1.
`CCC(C)C(NC(=O)c1ccccc1NC(=O)c1ccc(OC)cc1)C(=O)N(CC)CC` (centres undefined) gave MITF inh 3, TEAD-YAP block -7, FBW7 activator 0 and GPR151 activ 2.
Screening c1cn2c(NC3CCCC3)c(-c3ccsc3)nc2cn1 returned MITF inh -10, TEAD-YAP block -5, FBW7 activator 0 and GPR151 activ -1.
`Cc1nc2c3ccccc3n3c(CCCC(=O)NCc4ccco4)nnc3n2n1` gave MITF inh 7, TEAD-YAP block 14, FBW7 activator 0 and GPR151 activ 1.
`COCCO[C@H]1[C@H](NC(=O)C(C)C)c2ccccc2C12CCN(C(=O)C1CCCC1)CC2` gave MITF inh -4, TEAD-YAP block 7, FBW7 activator 0 and GPR151 activ -1.
Screening O=[N+]([O-])c1cccc(S(=O)(=O)NCCc2csc3nc(-c4ccccc4)nn23)c1 returned MITF inh 26, TEAD-YAP block 7, FBW7 activator 0 and GPR151 activ -1.
O=C(Cc1cccs1)N/N=C\C=C\c1ccccc1 was read as MITF inh 9, TEAD-YAP block -40, FBW7 activator 0 and GPR151 activ 0.
Screening COc1cccc(-n2c(SCC(=O)N3CCc4ccccc43)nnc2-c2ccncc2)c1 returned MITF inh 5, TEAD-YAP block 11, FBW7 activator 0, GPR151 activ 6.4*, GPR151 confirm 0 and GPR119 ag -1.
CCOC(=O)C1=C(C)N=c2s/c(=C\c3ccco3)c(=O)n2C1c1cccs1 (centres undefined) was read as MITF inh 16, TEAD-YAP block 6, FBW7 activator 0, GPR151 activ 7.5*, GPR151 confirm 1 and GPR119 ag 1.

Screening results: PubChem, The Scripps Research Institute Molecular Screening Center
